Results on eight compounds are retold here after PubChem BioAssay (Tox21).

Experiment [1] can be described thus: qHTS assay to identify small molecule antagonists of the androgen receptor (AR) signaling pathway using the MDA cell line in the presence of 0.5 nM R1881 - cell viability counter screen (AID 1259242). Also: nearly all actives have a fitted effect of over 45% in size. Also: potency is read from the fitted curve at half-maximal effect. In a few lines:
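Concentration-response screen of compounds for toxicity in MDA-kb2 reporter cells: 16 hr at 37C with 0.5 nM R1881, endpoint live-cell protease fluorescence measured in the reporter wells.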
A general note: Quantitative high-throughput screening tests each substance at several concentrations.

Experiment [2] addresses Estrogen receptor (Homo sapiens) (UniProt P03372). The experiment in a line: qHTS assay to identify small molecule antagonists of the estrogen receptor alpha (ER-alpha) signaling pathway using the BG1 cell line in the presence of 0.1 nM 17-beta-estradiol (AID 1259244). Also: nearly all actives have a fitted effect of over 50% in size. Also: potency is read from the fitted curve at half-maximal effect. In a few lines:
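Compounds were tested against 0.1 nM (final) 17beta-estradiol in VM7Luc4E2 cells, which express full-length ER-alpha and an ERE-luciferase reporter; luminescence was recorded following 22 h exposure.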

Experiment [3] is described as follows: qHTS assay to identify small molecule HDAC inhibitors (AID 1259364). Also: potency is read from the fitted curve at half-maximal effect.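 Also: wild-type HCT-116 cells with endogenous class I/II HDAC activity; nearly all actives have a fitted effect of over 45% in size.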 In a few lines: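 Screening used wild-type human colon HCT-116 cells incubated overnight, dosed with compounds for 2 hours, and assayed with a homogeneous luminogenic HDAC I/II reagent for 30 minutes at room temperature.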
Experiment [4] can be described thus: qHTS assay to identify small molecule HDAC inhibitors - cell viability counter screen (AID 1259365). Also: nearly all actives have a fitted effect of over 50% in size. Also: potency is read from the fitted curve at half-maximal effect. The essentials:
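HCT-116 (wild type), 1,500 cells/well, overnight 37C/5% CO2; compound in DMSO 2hr; CellTiter-Glo 30min RT; luminescence read.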

A short description of experiment [5]: qHTS assay to identify small molecule agonists of the sonic hedgehog signaling (Shh) pathway - cell viability counter screen (AID 1259366). Also: nearly all actives have a fitted effect of over 50% in size. Also: potency is read from the fitted curve at half-maximal effect. The essentials: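 CellTiter-Fluor fluorescence read-out, 1 hr at 37C, added after 23hr compound exposure. Cells: 3T3 Gli1-Luc, an NIH/3T3 clone with stably integrated Gli1-Luc reporter, plated 4hr before compound.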
A short description of experiment [6]: qHTS assay to identify small molecule antagonists of the sonic hedgehog signaling (Shh) pathway - cell viability counter screen (AID 1259367). Also: nearly all actives have a fitted effect of over 55% in size. Also: potency is read from the fitted curve at half-maximal effect. The essentials:
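Cytotoxicity was assessed in parallel with Shh reporter activity by measuring live-cell protease fluorescence (CellTiter-Fluor) in NIH/3T3 cells stably carrying Gli1-Luc, treated with compound under conditioned medium stimulation for 23 hr plus 1 hr reagent incubation.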

A short description of experiment [7]: qHTS assay to identify small molecule antagonists of the sonic hedgehog signaling (Shh) pathway (AID 1259369; calls by dose curve; also: nearly all actives have a fitted effect of over 45% in size; also: potency is read from the fitted curve at half-maximal effect). In a few lines: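 NIH/3T3 stable Gli1-Luc clone, 2,000 cells/well, 4hr settle; cpd + conditioned medium 24hr; Luc reagent 30min RT; luminescence.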
Experiment [8] in a line: qHTS assay to identify small molecule agonists of the androgen receptor (AR) signaling pathway in the presence of an antagonist - cell viability counter screen (AID 1259379). Also: nearly all actives have a fitted effect of over 25% in size. Also: potency is read from the fitted curve at half-maximal effect. The essentials: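 MDA-kb2 viability measured by CellTiter-Fluor fluorescence in the same wells as the luciferase signal; nilutamide 3.0uM final; 15-point compound titration; 16 hr at 37C.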
Experiment [9] is described as follows: qHTS assay to identify small molecule agonists of the estrogen receptor beta (ER-beta) signaling pathway - cell viability counter screen (AID 1259380). Also: nearly all actives have a fitted effect of over 30% in size. Also: potency is read from the fitted curve at half-maximal effect. The essentials:
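Measured: luminescence from CellTiter-Glo after 30 min at room temperature, added to wells already read for the LiveBLAzer FRET reporter (2 hr substrate); ER-beta-UAS-bla HEK293T cells had 16 hr compound treatment at 37C, 5% CO2.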

Experiment [10] can be described thus: qHTS assay to identify small molecule antagonists of the estrogen receptor beta (ER-beta) signaling pathway - cell viability counter screen (AID 1259382). Also: nearly all actives have a fitted effect of over 55% in size. Also: potency is read from the fitted curve at half-maximal effect. The essentials: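 Readout: luminescence, CellTiter-Glo, same wells as bla assay. System: ER-beta-UAS-bla GripTite HEK293T, 2% charcoal-stripped FBS. Exposure: compounds plus 1nM 17-beta-estradiol, 16 hr, 37C.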

In experiment [11] the target is Estrogen receptor (Homo sapiens) (UniProt P03372). The experiment in a line: qHTS assay to identify small molecule agonists of the estrogen receptor alpha (ER-alpha) signaling pathway in the presence of an antagonist (AID 1259383; calls by dose curve; also: nearly all actives have a fitted effect of over 15% in size; also: potency is read from the fitted curve at half-maximal effect; as to activation: top concentration of the series differs between compounds). The essentials:
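Quantitative HTS confirmation: compounds titrated at 15 concentrations onto estrogen-deprived VM7Luc4E2 cells carrying a four-ERE luciferase construct, with ICI-182,780 present at 10.0nM final. Signal is luminescence after 22hr exposure.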

In experiment [12] the target is Thyrotropin receptor (Homo sapiens) (UniProt P16473). The experiment in a line: qHTS assay to identify small molecule antagonists of the thyroid stimulating hormone receptor (TSHR) signaling pathway (AID 1259385; calls by dose curve; also: nearly all actives have a fitted effect of over 20% in size; also: potency is read from the fitted curve at half-maximal effect). The essentials:
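TSHR-HEK293 cells were plated and held 18 h at 37C/5% CO2, then given compound plus Ro20-1724 and stimulated with TSH at 1.5 ng/mL final. After 30 min at room temperature, cAMP was detected with cAMP-d2/anti-cAMP-cryptate (1 h) by fluorescence.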

Experiment [13] is described as follows: qHTS assay to identify small molecule phospholipidosis (PLD) inducers (AID 1259344; active = well fitted curve in the direction sought with a large enough effect; an effect the other way counts as inactive or inconclusive). In a few lines: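 Cells (HepG2, 900 per well) attach for 4 h, receive LipidTOX Red and compound together, incubate 24 h at 37 C, are fixed 30 min with paraformaldehyde/Hoechst, then imaged at one site per well.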
Experiment [14] can be described thus: qHTS assay to identify small molecule agonists of the sonic hedgehog signaling (Shh) pathway (AID 1259368; calls by dose curve;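 also: NIH/3T3-derived 3T3Gli1-Luc cells carrying a stable Gli1-driven firefly luciferase reporter; series mostly up to about 92 µM; nearly all actives have a fitted effect of over 15% in size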). The essentials: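 Hedgehog pathway agonism scored by increased firefly luciferase luminescence in 3T3Gli1-Luc cells treated 24 hr at 37 C; detection used a 30 min room-temperature reagent incubation.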
The nature of experiment [15]: qHTS assay to identify small molecule agonists or antagonists of the thyroid stimulating hormone receptor (TSHR) signaling pathway - wild type cell line counter screen (AID 1259384; calls by dose curve). In a few lines: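 Wild-type HEK293 cells were plated 18 h at 37 C/5% CO2, pin-dosed with compound plus Ro20-1724 medium, held 30 min at room temperature, then given cAMP-d2 and anti-cAMP-cryptate; fluorescence was read after 1 h. Fifteen concentrations, triplicate.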

Experiment [16] in a line: qHTS assay to identify small molecule agonists of the estrogen receptor alpha (ER-alpha) signaling pathway in the presence of an antagonist - cell viability counter screen (AID 1259386).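 Also: cells exposed to compounds for 22 h at 37 °C before the viability read; nearly all actives have a fitted effect of over 30% in size.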 Also: potency is read from the fitted curve at half-maximal effect. The essentials:
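The test measures whether compounds kill ER-alpha reporter cells (VM7Luc4E2) under antagonist co-treatment (ICI-182,780, 10.0nM). Fluorescence from CellTiter-Fluor is read after a 22hr exposure.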

For experiment [17], the target named is Estrogen receptor beta (Homo sapiens) (UniProt Q92731). The experiment can be described thus: qHTS assay to identify small molecule antagonists of the estrogen receptor beta (ER-beta) signaling pathway (AID 1259378; active = well fitted inhibition curve with a large enough effect in the signal ratio in the repeat runs, not every such curve was filed as active; the % refers to the signal ratio; also: potency is read from the fitted curve at half-maximal effect). In a few lines:
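ER-beta-UAS-bla HEK293T (GripTite) cells in 2% charcoal-stripped FBS medium were preincubated 6 hr at 37C, dosed with compound, then stimulated with 1 nM E2 (final) for 16 hr; beta-lactamase reporter read by B/G FRET fluorescence after 2 hr substrate loading.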

For experiment [18] the target is unchanged. The experiment can be described thus: qHTS assay to identify small molecule agonists of the estrogen receptor beta (ER-beta) signaling pathway (AID 1259377; active = well fitted activation curve with a large enough effect in the signal ratio in the repeat runs, not every such curve was filed as active; the % refers to the signal ratio). In a few lines:
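Beta-lactamase reporter readout: fluorescence of LiveBLAzer B/G FRET substrate after 2 h at room temperature, following 16 h compound treatment of ER-beta-UAS-bla HEK293T cells at 37C in 2% charcoal-stripped FBS medium.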

Values joined by “and” are separate entries in the source; they are usually repeats but may differ in a detail not shown here. Equal entries are not always repeated. Inconclusive results are not listed. Active and inactive are the calls of the source. Unless noted, calls follow the shape of the dose curve; as a rule, active = well fitted curve in the direction sought with a large enough effect in the repeat runs; inconclusive = weak or mixed curves; inactive = no such curve, though single readings can be large; an effect the other way counts as inactive or inconclusive.

Sequence of Estrogen receptor (Homo sapiens) (P03372 whole entry, looked up): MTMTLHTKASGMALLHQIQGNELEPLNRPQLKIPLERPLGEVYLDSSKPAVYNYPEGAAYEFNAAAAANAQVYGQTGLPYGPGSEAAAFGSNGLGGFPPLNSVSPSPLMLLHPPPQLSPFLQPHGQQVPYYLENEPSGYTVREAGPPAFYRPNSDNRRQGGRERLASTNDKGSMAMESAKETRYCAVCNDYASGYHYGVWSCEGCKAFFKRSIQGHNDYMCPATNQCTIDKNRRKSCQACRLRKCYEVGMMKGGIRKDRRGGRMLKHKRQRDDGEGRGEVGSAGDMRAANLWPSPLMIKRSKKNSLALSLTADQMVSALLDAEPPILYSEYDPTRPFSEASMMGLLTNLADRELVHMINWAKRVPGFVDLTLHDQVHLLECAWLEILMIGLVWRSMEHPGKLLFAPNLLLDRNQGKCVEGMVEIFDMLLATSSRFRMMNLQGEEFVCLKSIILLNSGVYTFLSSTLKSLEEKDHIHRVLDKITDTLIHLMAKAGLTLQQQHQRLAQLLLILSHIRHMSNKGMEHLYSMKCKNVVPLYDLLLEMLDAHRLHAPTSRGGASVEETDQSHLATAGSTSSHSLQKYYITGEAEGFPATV
Sequence of Estrogen receptor beta (Homo sapiens) (Q92731 whole entry, looked up): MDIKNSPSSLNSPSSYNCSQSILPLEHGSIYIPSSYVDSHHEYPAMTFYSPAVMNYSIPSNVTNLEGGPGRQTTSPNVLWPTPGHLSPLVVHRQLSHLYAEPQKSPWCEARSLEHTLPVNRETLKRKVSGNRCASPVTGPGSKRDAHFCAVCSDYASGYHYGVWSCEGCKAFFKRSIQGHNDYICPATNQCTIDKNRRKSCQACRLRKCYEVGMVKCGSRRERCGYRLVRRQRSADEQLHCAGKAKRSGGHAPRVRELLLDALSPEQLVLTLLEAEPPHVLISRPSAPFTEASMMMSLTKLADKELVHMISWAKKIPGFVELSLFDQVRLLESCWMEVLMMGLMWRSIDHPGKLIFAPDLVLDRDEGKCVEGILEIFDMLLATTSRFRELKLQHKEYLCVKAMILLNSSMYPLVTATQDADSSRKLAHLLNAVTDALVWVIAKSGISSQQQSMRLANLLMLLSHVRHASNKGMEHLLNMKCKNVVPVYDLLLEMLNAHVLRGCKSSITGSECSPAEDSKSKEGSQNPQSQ
Sequence of Thyrotropin receptor (Homo sapiens) (P16473 whole entry, looked up): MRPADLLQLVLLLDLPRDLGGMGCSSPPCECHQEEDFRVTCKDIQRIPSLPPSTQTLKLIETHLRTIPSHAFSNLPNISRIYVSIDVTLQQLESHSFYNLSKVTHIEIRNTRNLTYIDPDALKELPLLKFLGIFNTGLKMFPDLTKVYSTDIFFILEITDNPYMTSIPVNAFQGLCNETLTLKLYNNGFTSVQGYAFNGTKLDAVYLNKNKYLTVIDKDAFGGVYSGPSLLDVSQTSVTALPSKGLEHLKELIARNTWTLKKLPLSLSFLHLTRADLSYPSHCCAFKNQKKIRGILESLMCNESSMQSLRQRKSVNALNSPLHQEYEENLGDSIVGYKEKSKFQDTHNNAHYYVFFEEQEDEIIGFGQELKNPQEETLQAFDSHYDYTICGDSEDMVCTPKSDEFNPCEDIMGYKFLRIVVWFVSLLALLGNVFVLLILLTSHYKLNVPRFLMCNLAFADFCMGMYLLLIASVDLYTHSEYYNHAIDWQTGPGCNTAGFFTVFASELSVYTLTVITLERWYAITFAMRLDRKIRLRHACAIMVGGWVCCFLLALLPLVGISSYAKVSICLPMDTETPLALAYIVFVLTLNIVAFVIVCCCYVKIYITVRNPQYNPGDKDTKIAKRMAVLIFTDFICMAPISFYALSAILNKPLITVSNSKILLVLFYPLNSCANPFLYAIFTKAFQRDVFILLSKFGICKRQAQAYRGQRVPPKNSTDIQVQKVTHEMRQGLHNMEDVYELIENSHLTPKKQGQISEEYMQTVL

In the case of `CCOC(=O)O[C@H](C)OC(=O)c1ccc2c(c1)cc(C(=O)NC1CCN(C(C)C)CC1)n2Cc1cc(-c2ccc(Cl)s2)on1`, the Potency is 40.4 µM (active) in experiment [1]; 64.1 µM (active) in [2]; 50.9 µM (active) in experiment [4]; 12.8 µM (active) in experiment [5]; 20.3 µM (active) in experiment [6]; 9.05 µM (active) in experiment [7]. Further, the Potency in [8] is 45.4 µM (active); in [9] it was 20.3 µM (active); in [10] it was 22.7 µM (active); in experiment [12], 64.1 µM (active). In addition, the Potency entry in experiment [3] and in experiment [11] was “inactive” each time.

In the case of `Cc1c(C)c2c(c(C)c1OC(=O)CCC(=O)O)CC[C@@](C)(CCC[C@H](C)CCC[C@H](C)CCCC(C)C)O2`, the Potency entry in [1], in experiment [13], in experiment [3], in experiment [4], in experiment [5] and in experiment [6] was “inactive” each time. In addition, the Potency entry in experiment [14], in experiment [7], in [12] and in [16] was “inactive” each time. In addition, the Potency in experiment [8] is 27.6 µM (active); in experiment [9], 1.95 µM (active). Besides, in experiment [15], the compound was called inactive.

Take `CCCCC(CC)COP(=O)(O)OCC(CC)CCCC` (stereo not given): the Potency entry in experiment [1], in experiment [2], in experiment [3], in experiment [4], in [6] and in experiment [14] was “inactive” each time. The Potency entry in experiment [7], in [8], in experiment [11] and in experiment [16] was “inactive” in each case. Besides, the Potency in [10] is 68.7 µM (active) and 68.6 µM (active).

Regarding `CC(=O)N1CCN(c2ccc(OC[C@H]3CO[C@](Cn4ccnc4)(c4ccc(Cl)cc4Cl)O3)cc2)CC1`, the Potency was 61.1 µM (active) in experiment [1]; 27.3 µM (active) in experiment [2]; 54.5 µM (active) in [5]; 27.3 µM (active) in experiment [6]; 3.06 µM (active) in experiment [7]; 21.7 µM (active) in experiment [17]. For the same compound, the Potency in experiment [8] is 54.5 µM (active); in [9], 48.6 µM (active); in experiment [10] it was 30.6 µM (active); in experiment [16], 61.1 µM (active). The Potency entry in experiment [14] and in [11] was “inactive” throughout. In [15], the compound was classed as inactive.

Turning to `O=C1c2ccccc2Cc2ccccc21`, the Potency entry in [1], in experiment [2], in [4], in [14], in [7] and in [18] was “inactive” in each case. Also, the Potency entry in experiment [8], in experiment [9], in experiment [10], in experiment [11] and in [12] was “inactive” each time. The Potency in experiment [3] is 6.16 µM (active); in [5] it was 6.91 µM (active).

As to `CN(C)c1ccc(SC#N)cc1`, the Potency entry in [1], in experiment [2], in [3], in experiment [4], in experiment [5] and in experiment [14] was “inactive” each time. In addition, the Potency result in [18], in experiment [11], in experiment [12] and in [16] was “inactive” each time. Also, the results for the Potency in experiment [7] and in [9] were 48.6 µM (active) and 54.5 µM (active), respectively.

As for `CCCCCCCCOC(=O)c1ccc(O)cc1`, the Potency result in experiment [1], in experiment [2], in experiment [4], in experiment [5], in experiment [6] and in experiment [14] was “inactive” each time. The Potency result in experiment [18], in experiment [8], in [12] and in experiment [16] was “inactive” each time. In addition, the Potency in experiment [9] was 54.3 µM (active) and 48.6 µM (active); in [10] it was 43.1 µM (active); in experiment [11] it was 54.5 µM (active). The compound was called inactive in [15].

Take `O=C(NO)C1(NS(=O)(=O)c2ccc(Oc3ccc(F)cc3)cc2)CCOCC1`: the Potency entry in [1], in experiment [3], in experiment [4], in experiment [6], in [14] and in experiment [7] was “inactive” throughout. In addition, the Potency entry in [18], in [10], in [11], in experiment [12] and in experiment [16] was “inactive” in each case. For the same compound, the Potency in [2] is 61.1 µM (active).
